# Measured values from patent US20220289795, “EFFICIENT METHOD FOR PREPARING PPR PROTEIN AND USE OF THE SAME” (EditForce, Inc., published 2022).
# Target: T1, NL_v2_PPR11 (Artificial Sequence)
# T1 chain: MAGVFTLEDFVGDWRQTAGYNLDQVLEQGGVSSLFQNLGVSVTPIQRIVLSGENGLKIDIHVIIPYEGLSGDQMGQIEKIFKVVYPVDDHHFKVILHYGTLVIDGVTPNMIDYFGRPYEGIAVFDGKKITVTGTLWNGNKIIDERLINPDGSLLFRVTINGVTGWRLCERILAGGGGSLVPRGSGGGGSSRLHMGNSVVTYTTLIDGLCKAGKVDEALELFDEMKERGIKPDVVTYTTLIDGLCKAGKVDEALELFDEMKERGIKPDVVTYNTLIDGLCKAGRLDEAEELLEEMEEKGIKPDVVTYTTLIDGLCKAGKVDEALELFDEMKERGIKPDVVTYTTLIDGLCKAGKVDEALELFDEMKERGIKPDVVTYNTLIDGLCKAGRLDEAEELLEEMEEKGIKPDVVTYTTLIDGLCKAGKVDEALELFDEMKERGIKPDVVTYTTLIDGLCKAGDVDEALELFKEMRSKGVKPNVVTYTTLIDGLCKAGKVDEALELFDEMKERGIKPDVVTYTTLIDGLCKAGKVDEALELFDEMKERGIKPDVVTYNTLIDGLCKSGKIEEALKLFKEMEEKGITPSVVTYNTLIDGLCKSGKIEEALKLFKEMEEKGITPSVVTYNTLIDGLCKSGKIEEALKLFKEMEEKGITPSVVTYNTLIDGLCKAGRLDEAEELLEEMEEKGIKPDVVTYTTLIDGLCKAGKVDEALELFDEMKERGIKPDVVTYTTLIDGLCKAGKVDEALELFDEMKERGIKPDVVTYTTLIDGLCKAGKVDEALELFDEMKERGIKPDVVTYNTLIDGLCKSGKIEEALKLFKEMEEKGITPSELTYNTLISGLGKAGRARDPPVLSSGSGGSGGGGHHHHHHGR
# Test: RPB-ELISA
# Conditions: tags: N-terminal luciferase, C-terminal 6xHis; label: 5'-biotin; ssRNA
# Experimental: RNA probes consisting of a designed 30-base sequence containing 18 bases of the target sequence and modified by biotinylation at the 5′ end (RNA_1, RNA_2, RNA_3, RNA_4, and RNA_5, SEQ ID NOS: 61 to 65) were synthesized (Grainer). To a streptavidin-coated plate (Thermo fisher), the 5′-end biotinylated RNA probes were added, reaction was allowed at room temperature for 30 minutes, and the plate was washed with a lysis buffer (20 mM Tris-HCl, pH 7.6, 150 mM NaCl, 5 mM MgCl₂, 0.5% NP-40, 1 mM DTT, 0.1% BSA). For background measurement, wells to which RNA was not added, but 100 μL of the lysis buffer, 1 μL of 100 mM DTT, and 1 μL of 40 unit/4 RNase inhibitor (Takara, 2313A) were added were also prepared. Then, 200 μL of a blocking buffer (20 mM Tris-HCl, pH 7.6, 150 mM NaCl, 5 mM MgCl₂, 0.5% NP-40, 1 mM DTT, 1% BSA) was added, and the plate surface was blocked at room temperature for 30 minutes. Then, 100 μL of E. coli lysate containing luciferase-fused PPR protein having a luminescence level of 1.5×10⁸ LU/μL was added to each well, and the binding reaction was allowed at room temperature for 30 minutes. The well was washed 5 times with 200 μL of a washing buffer (20 mM Tris-HCl, pH 7.6, 150 mM NaCl, 5 mM MgCl₂, 0.5% NP-40, 1 mM DTT). […] The background (luminescence signal value obtained with adding the PPR protein and without adding RNA) was subtracted from the luminescences of the samples to which a solution containing each RNA and PPR protein was added, and the obtained values were used as the binding powers between the PPR protein and RNA.
# By using the v2 motif, PPR proteins for 23 kinds of target sequences (T_1 to T_3, and T_5 to T_24, SEQ ID NOS: […]) were prepared (NL_v2_PPR1 to 3, and NL_v2_PPR5 to 24, SEQ ID NOS: 56 to 58 and 70 to 88), and RPB-ELISA was used to analyze bindings of all the combinations. The experimental method was the same as that used in Example 3.
row,Sequence,binding signal [log2 luminescence]
1,GGUUAGAGAUACAGUGUG,20.4
